Reference: PubChem BioAssay (NCI)
The panel holds about 79,000 compounds, 15% with a hit somewhere; the sample as a whole holds those more often. Activity calls are given as the source filed them. No stated cut-off is given here; in the data, active means growth inhibition above about 70%; inactive means the rest.

Tests used:
[1] = NCI Yeast Anticancer Drug Screen. Data for the rad50 strain (AID 155);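 further: 0% = growth of vehicle-only cultures of the same strain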; details: S. cerevisiae rad50 strain growth inhibition; at 50.0 µM; active compounds read high
In short: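 Genetically altered yeast (DNA repair pathway); compound treatment; growth inhibition vs vehicle ctrl.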

[2] = NCI Yeast Anticancer Drug Screen. Data for the mec2-1 strain (AID 157); details: S. cerevisiae mec2-1 strain, at 50.0 µM, active compounds read high
In short: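 Test agents were screened against the mec2-1 yeast strain, with defined DNA repair or cell cycle alteration. Growth was scored as inhibition against vehicle-only controls.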

[3] = NCI Yeast Anticancer Drug Screen. Data for the sgs1 mgt1 strain (AID 161);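 further: 0% = growth of cultures given vehicle only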; details: S. cerevisiae sgs1 mgt1 strain, at 50.0 µM, active compounds read high
In short: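 Genetically altered yeast, compound exposure, growth inhibition relative to vehicle.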

[4] = NCI Yeast Anticancer Drug Screen. Data for the cln2 rad14 strain (AID 165);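 further: 0% = growth equal to vehicle treated cultures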; details: S. cerevisiae cln2 rad14 strain, at 50.0 µM, active compounds read high
In short: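 Growth of compound-exposed yeast (cln2 rad14 genotype) measured and expressed as inhibition relative to vehicle.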

[5] = NCI Yeast Anticancer Drug Screen. Data for the bub3 strain (AID 167); details: S. cerevisiae bub3 mutant strain, at 50.0 µM, active compounds read high
In short: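 Yeast carrying a defined mutation is treated with each compound, and growth is compared with that of vehicle-exposed cells to give inhibition.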

[6] = NCI Yeast Anticancer Drug Screen. Data for the mlh1 rad18 strain (AID 175); details: S. cerevisiae mlh1 rad18 strain growth inhibition; at 50.0 µM; active compounds read high
In short: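 In this whole-cell yeast screen, a strain with altered DNA damage repair is challenged with compound, and its growth is measured against matched vehicle-treated controls.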

Measured: growth inhibition

COc1ccc(N2C(=O)C3c4[nH]c5ccc(OC)cc5c4C4CCC(C(C)(C)C)CC4C3C2=O)cc1 (stereo unspecified)
inactive: [1] 22.1% | [2] 12.6% | [3] -5.45% | [4] -24% | [5] 16.1% | [6] 20.5%

COC(=O)c1nnn(-c2ccc(Cl)cc2C)c1N
inactive: [1] -17.8% | [2] -1.95% | [3] 16.7% | [4] 29.7% | [5] -15.6% | [6] 21.2%

CC(=O)NNc1nc(C)c(C(/C=C/c2cccc([N+](=O)[O-])c2)=N/NC(=S)NN)s1
inactive: [1] 5.85% | [2] -5% | [3] 2.2% | [4] 4.35% | [5] 12.4% | [6] 12.1%

Cn1nc(-c2ccccc2)c(C(=O)/C=C/c2ccccc2)c(N2CCCC2)c1=O
inactive: [1] -22.1% | [2] -11.2% | [3] 3.2% | [4] -4.15% | [5] -21.1% | [6] -19.2%

CCOC(=O)c1ccccc1OC(=O)Oc1ccccc1C(=O)OCC
inactive: [1] 17.9% | [2] 10.2% | [3] -5.25% | [4] -23.1% | [5] -5.55% | [6] 33.9%

COc1ccc(-c2c(-c3ccccc3)oc(/N=C/c3ccccc3)c2-c2ccccc2)cc1
inactive: [1] 8.35% | [2] -0.75% | [3] 4.9% | [4] -2.8% | [5] 2.25% | [6] 13.8%

O=C(Nc1cccc(C(F)(F)F)c1)C(=O)C(C(=O)c1ccc(Cl)c(Cl)c1)C1OC(=O)c2ccccc21 (stereo unspecified)
inactive: [1] 34.9% | [2] 19.2% | [3] -1.35% | [4] 63.6% | [5] 45.4% | [6] 37.4%

CCC1C2C=CC(CC2)N1S(=O)(=O)c1ccc(C)cc1 (stereo unspecified)
inactive: [1] -0.7% | [2] -9.1% | [3] 10.8% | [4] 30% | [5] 13.2% | [6] -6.05%

CCOC(=O)C1=CN(Cc2ccccc2)C2ON=C(c3ccc(Cl)cc3)C2C1 (stereo unspecified)
inactive: [1] 0.05% | [2] 2.3% | [3] -11.8% | [4] -2.35% | [5] -0.75% | [6] -0.6%

CCN(CC)CCSc1ccnc2cc(Cl)ccc12
inactive: [1] 16.3% | [2] 23.1% | [3] 52.8% | [4] 47.5% | [5] 36% | [6] 21.8%

N#CC1=C(S)N(C2OC(CO)C(O)C(O)C2O)C(c2ccccc2)=CC1c1ccco1 (stereo unspecified)
inactive: [1] 36.1% | [2] 13% | [3] 4.85% | [4] -12.4% | [5] -3% | [6] 27.6%

CNC(=O)Nc1[nH]c(=O)ncc1Cl
inactive: [1] 6.45% | [2] -0.35% | [3] 8.95% | [4] -5.1% | [5] 16.2% | [6] 5.2%

O=C1C=C(Nc2ccc(Cl)cc2C(=O)c2ccccc2)c2ccccc2C1=O
inactive: [1] 3% | [2] -11.7% | [3] -6.9% | [4] 22.2% | [5] -6.55% | [6] -2.9%

Oc1nc(-c2ccccc2)sc1-c1ccccc1
inactive: [1] -6.05% | [2] 16.9% | [3] -0.5% | [4] -24% | [5] -10.7% | [6] -9.15%

Cc1c[nH]c2nc(C)n(-c3ccccc3F)c(=N)c12
inactive: [1] -8.5% | [2] -2.75% | [3] -9.35% | [4] -8.7% | [5] -10.8% | [6] -0.95%

COc1cc2c(c([N+](=O)[O-])c1)NC(=O)C(c1ccccc1)S2 (stereo unspecified)
inactive: [1] -15.9% | [2] -12.3% | [3] -3.45% | [4] 23.1% | [5] 15.9% | [6] -3.95%

CC(=O)OCC1OC(n2cnc([N+](=O)[O-])c2C#N)C(OC(C)=O)C1OC(C)=O (stereo unspecified)
inactive: [1] 28.6% | [2] 14.7% | [3] 22.3% | [4] 30.1% | [5] 3.45% | [6] 34.3%

CCCCCCCC/C=C\CCCCCCCCOC(=O)CC(O)C(=O)OCCCCCCCC/C=C\CCCCCCCC (stereo unspecified)
inactive: [1] -22.6% | [2] -4.05% | [3] -7.5% | [4] -22.9% | [5] -9.8% | [6] -17.2%

NC(=O)NNC(=O)c1nc[nH]c1[N+](=O)[O-]
inactive: [1] -24.2% | [2] -3.3% | [3] 11.6% | [4] -15.9% | [5] -18.2% | [6] -13.3%

NC(=O)c1cn(Cc2ccccc2)c(=O)n1Cc1ccccc1
inactive: [1] 9.75% | [2] 18.2% | [3] -3.2% | [4] 9.45% | [5] 23.8% | [6] 11.7%

Cc1ccc(C(=O)Nc2c(C)cccc2C)cc1
inactive: [1] 3.45% | [2] -40.7% | [3] 13.5% | [4] 3.65% | [5] -4.7% | [6] -5.95%

Oc1ccc(Cl)cc1C1=NC(/N=C\c2ccccc2)=NC(c2ccccc2)C1 (stereo unspecified)
inactive: [1] -0.7% | [2] -4.05% | [3] -43% | [4] -8.1% | [5] -36.8% | [6] -45%

CC1C(c2ccccc2)NC(c2ccccc2)C(C)C1(O)c1ccccc1 (stereo unspecified)
inactive: [1] 10.3% | [2] 5.3% | [3] 11.6% | [4] -23.1% | [5] 11.1% | [6] 16.4%

CCOc1ccc(N=C=S)cc1
inactive: [1] 29.9% | [2] -3.05% | [3] 18% | [4] 22.3% | [5] 18.9% | [6] 49%

CCCN(CCC)S(=O)(=O)c1ccc(NC(=O)Oc2cc(C)ccc2C(C)C)cc1
inactive: [1] 32.5% | [2] 1.75% | [3] 24.2% | [4] 21.5% | [5] -5.25% | [6] 14.8%

NC(=O)c1cccc[n+]1[O-]
inactive: [1] -6.25% | [2] 7.25% | [3] -12.6% | [4] 6.05% | [5] 19.6% | [6] 1.3%

CCOC(=O)/C=C/C(=O)N(C)c1ccccc1
inactive: [1] -12.2% | [2] -7.15% | [3] -5.3% | [4] -0.5% | [5] -12.7% | [6] -18.6%

CNCc1ccccc1[N+](=O)[O-]
inactive: [1] 6.75% | [2] -3.95% | [3] -3.9% | [4] -9.95% | [5] 3.7% | [6] -0.3%

CSc1cc(Cl)c(C)cc1S(=O)(=O)n1cc[nH]c1=O
inactive: [1] -2.4% | [2] 1.4% | [3] 3.35% | [4] -0.05% | [5] -3.75% | [6] 17.1%

CCCNC(=O)Nc1ccc2c(c1)Cc1cc([N+](=O)[O-])ccc1-2
inactive: [1] -12.2% | [2] 2.5% | [3] -4.3% | [4] -42% | [5] 6.75% | [6] -14.3%

Cc1ccc(Nc2ncnc3c2cnn3-c2ccccc2)cc1
inactive: [1] 9.7% | [2] 12.2% | [3] 43.5% | [4] -24.1% | [5] -2.35% | [6] 8.05%

CC1=COC2(CC1)OC1CC3C4CCC5CC(O)CCC5(C)C4CCC3(C)C1C2C (stereo unspecified)
inactive: [2] 60% | [4] 45.5% | [5] 39.5%
active: [1] 72.5% | [3] 87.3% | [6] 83%

CC(=O)Nc1cccc(Cc2ccccc2)c1
inactive: [1] 14.3% | [2] -14.4% | [3] 1.05% | [4] -67.2% | [5] -6.3% | [6] -4.6%

CC1COC(C(C)C)(C(C)C)O1 (stereo unspecified)
inactive: [1] -8.6% | [2] -30.1% | [3] -4.2% | [4] -10% | [5] -2.7% | [6] 22.4%

CCCC(C)C(=O)OC(C)CC(C)C (stereo unspecified)
inactive: [1] 31% | [2] 15.9% | [3] 21.9% | [4] -0.75% | [5] 20.9% | [6] 15.6%

O=C(C[n+]1csc2ccccc21)c1ccc(-c2ccccc2)cc1
inactive: [1] 18.1% | [2] 9.8% | [3] -11.9% | [4] -3.05% | [5] 11.6% | [6] 4.85%

COC(=O)C(=O)C1(C)CCc2c(ccc3ccc(OC)cc23)C1=O (stereo unspecified)
inactive: [1] -32.8% | [2] -3.1% | [3] -5.9% | [4] -31.9% | [5] 19.9% | [6] -5.65%

C=CCc1cccc(C2N(Cc3ccc(OC)cc3OC)CCCN2Cc2ccc(OC)cc2OC)c1O
inactive: [1] 26.6% | [2] 7% | [3] -0.75% | [4] 16.6% | [5] -2.05% | [6] 17.8%

NC1=Nc2cc(C(F)(F)F)ccc2Sc2nc3ccccc3n21
inactive: [1] 4% | [2] -15.8% | [3] 20.1% | [4] 13.2% | [5] 22.4% | [6] 5.65%

CCCC(N)C(=O)NC(Cc1c[nH]c2ccccc12)C(=O)O (stereo unspecified)
inactive: [1] -23.9% | [2] -6.65% | [3] -12% | [4] -0.3% | [5] 0.9% | [6] 2.05%

Cc1nc2ccc(Cl)cc2c(-n2ccnc2)c1CCn1ccnc1
inactive: [1] -11.6% | [2] -4.6% | [3] -3.55% | [4] -0.5% | [5] 9.25% | [6] -3.7%
